Data taken from PubChem BioAssay AID2732 (Emory University Molecular Libraries Screening Center, 2010).
Among all 220,000 compounds or so, about 8,200 (3.7%) were called active. The entries come from a sample that favours actives as a whole. Values without a mark were called inactive.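 The calls were made as follows: active = compounds that reduced the stress-induced luciferase reporter signal by more than about 70% of percent inhibition (limit read from the data); inactive = the rest.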

Test: inhibitors of CHOP promoter induction, primary screen, cell-based, unfolded protein response, luciferase reporter (AID 2732);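 also: 0% = tunicamycin plus vehicle and 100% = wells without tunicamycin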
Conditions: CHO-K1 CHOP-promoter luciferase, tunicamycin-induced, 15-18 h; at 10 µM; active compounds read high
With `c1ccc(CCN2CN=C(Nc3nc4ccccc4o3)NC2)cc1` the inhibition was 94.3% (active).
Compound `COc1ccc(C(=O)N2CC3(C)CC2CC(C)(C)C3)cc1OC` (stereo not drawn) has an inhibition of -6.24%.
`Cc1cc(Nc2ccc(Cl)cc2)nc(N2CCOCC2)n1` showed an inhibition of 0.58%.
In the case of `COc1cccc(C(=O)Nc2nc3ccc(S(C)(=O)=O)cc3s2)c1`, the inhibition is reported as 8.18%.
`Cc1oc(C(N)=O)cc1COc1ccc(C(N)=O)cc1` showed an inhibition of 0.47%.
In the case of `O=c1ccnc(Nc2ccc(Cl)cc2)[nH]1`, the inhibition is reported as -1.5%.
Compound `CCOc1ccc(N2C(=O)CC(N(O)c3ccccc3)C2=O)cc1` (stereo not drawn) has an inhibition of -34%.
For `Cc1nn(Cc2ccccc2)c(C)c1C(=O)NCCN1C(=O)S/C(=C\c2ccc(F)cc2)C1=O`, the inhibition was 56.3%.
Compound `COc1cccc(OC)c1C(=O)Nc1ccc(N2CCCCC2)cc1` has an inhibition of 15.2%.
`CN1CCN(c2ncc3c(n2)CC(c2ccccc2F)CC3=O)CC1` (stereo not drawn) gave an inhibition of 15.3%.
`CC1=CC(C)(C)NC(=S)N1NC(=O)c1ccccc1Cl` showed an inhibition of -2.87%.
For `CSc1nc(-c2ccccc2)nc(C(Cl)Cl)n1`, the inhibition was 102% (active).
`COc1ccc(OCC(O)CNCCNc2nccc(C(F)(F)F)n2)cc1` (stereo not drawn) showed an inhibition of 3.94%.
Compound `CC(=O)N(OCc1ccc(OC(C)C)c(Cl)c1)C(C)=O` has an inhibition of -4.06%.
With `N#C/C(=C\N1CCOCC1)S(=O)(=O)c1ccc(Cl)cc1` the inhibition was 21.5%.
In the case of `CCS(=O)(=O)Nc1cccc(-c2cc(-c3ccccc3)c3cc(C)ccc3n2)c1`, the inhibition is reported as 78.8% (active).
`CCOc1ccc2c(c1)C(c1ccc(C)cc1)=NNC(c1ccc(C)cc1)=N2` gave an inhibition of 37.2%.
In the case of `O=c1cc(N2CCN(Cc3ccccc3)CC2)c(-c2ccccc2)n[nH]1`, the inhibition is reported as 26.9%.
For `COc1cc(NC(=O)c2cncc(-c3ccc(C#N)cc3)c2)cc(C(=O)Nc2cccc(C(F)(F)F)c2)c1`, the inhibition was 22.1%.
With `CC1CCN(c2c(NCc3ccc(C(=O)NCc4ccccc4)cc3)c(=O)c2=O)CC1` the inhibition was 1.88%.
`CCn1c(SCC(=O)Nc2ccc3c(c2)OCCO3)nc2c(c1=O)SC(C)C2` (stereo not drawn) gave an inhibition of 3.73%.
In the case of `CSc1nc(-c2ccco2)nn1C(=O)c1ccccc1Cl`, the inhibition is reported as 78.2% (active).
In the case of `CCOc1ccc(C2NC(=S)NC3=C2CCc2ccccc23)cc1` (stereo not drawn), the inhibition is reported as -10.8%.
With `Cc1cc(NC(=O)CSc2nc(C(C)C)nc3sc4c(c23)CCC(C)C4)no1` (stereo not drawn) the inhibition was 78.5% (active).
With `Cc1cc(C)nc(S/C=C/C(=O)c2ccccc2)n1` the inhibition was 24.8%.
`Cc1cccc(Cn2c(SCCO)nc3c2c(=O)n(C)c(=O)n3C)c1` showed an inhibition of 16.8%.
In the case of `O=C(COc1ccc(Cl)cc1)N1CCN(c2cccc(C(F)(F)F)c2)CC1`, the inhibition is reported as 86.3% (active).
For `O=C(C(Cc1ccccc1)n1cccc1)N1CCN(C2CCCCC2)CC1` (stereo not drawn), the inhibition was 72.6% (active).
For `O=C(O)CCn1c(O)c(C=C2N=c3ccccc3=N2)sc1=S`, the inhibition was 80.2% (active).
For `CCCCCCCC(=O)OC(CN1CCCCCC1)CN1CCCC1=O` (stereo not drawn), the inhibition was 4.3%.
In the case of `CCOc1ccc2nc(SC(CC)C(=O)Nc3cc(C)on3)sc2c1` (stereo not drawn), the inhibition is reported as 27.5%.
Compound `CC(/C=C/c1ccco1)=N/NC(=O)C1COc2ccccc2O1` (stereo not drawn) has an inhibition of 0.12%.
In the case of `Cc1ccc(-c2noc(CSc3nnc(-c4ccccc4)n3C)n2)cc1`, the inhibition is reported as 66.5%.
In the case of `CCCCN1C(=O)/C(=C2/C=CC=CN2C)SC1=S`, the inhibition is reported as -3.04%.
For `CC(=O)NCC(O)c1ccc([N+](=O)[O-])cc1` (stereo not drawn), the inhibition was 5.99%.
For `Cn1c(=O)c(=O)n(C)c2cc(S(=O)(=O)NCCN3CCN(c4ccccc4F)CC3)ccc21`, the inhibition was 10.2%.
In the case of `CCOC(=O)c1c(-c2cccc(N)c2)cn2ccccc12`, the inhibition is reported as 20%.
`Cc1ccsc1/C=N/NC(=O)Cc1cc(=O)[nH][nH]1` showed an inhibition of 10.3%.
For `Cn1nc(C(F)(F)F)c(-c2ccc(F)cc2)c1NC(=O)CSCC(=O)O`, the inhibition was -1.35%.
`CCOC(=O)c1ccc(N2C(=O)CC(N3CCC(C(=O)OCC)CC3)C2=O)cc1` (stereo not drawn) showed an inhibition of 1.79%.
`Cc1cccc(NC(=S)NC(=O)c2ccc(Br)o2)c1` gave an inhibition of -36.1%.
Work on `CCn1c(SCC(=O)Nc2nc3ccc(OC)cc3s2)nnc1-c1ccoc1C` yielded an inhibition of 14.3%.
With `COc1ccc(C2CC(c3ccccc3)=NN2C(=O)c2ccc(Cl)c([N+](=O)[O-])c2)cc1` (stereo not drawn) the inhibition was -21.3%.
In the case of `CCc1c(C)nc2c(-c3ccccc3)c(C)nn2c1Nc1ccc(NC(C)=O)cc1`, the inhibition is reported as 17.3%.
For `CCCCOC(=O)c1ccc(N2C(=O)CC(N3CCN(C/C=C/c4ccccc4)CC3)C2=O)cc1` (stereo not drawn), the inhibition was 81.1% (active).
Compound `O=C(NC1(C(F)(F)F)NC(=O)N(C2CCCCC2)C1=O)c1ccco1` (stereo not drawn) has an inhibition of 9.81%.
`O=S(=O)(c1ccccc1)c1nc(-c2ccccc2F)oc1NCc1cccnc1` showed an inhibition of 4.16%.
With `CCOCCn1c(-c2ccccc2)nc2ccccc21` the inhibition was 5.67%.
With `CC(C)OP(=O)(OC(C)C)C(Nc1ccccc1)c1cccc([N+](=O)[O-])c1` (stereo not drawn) the inhibition was -8.06%.
For `O=C(N/N=C/C=C/c1ccccc1)C1CC1(c1ccccc1)c1ccccc1` (stereo not drawn), the inhibition was 82.4% (active).
`COc1ccc(OC)c(C(=O)c2ccc(Cl)cc2)c1` showed an inhibition of 9.86%.
In the case of `CCCc1nc2oc3c(=O)[nH]cnc3c2c2c1COC(C)(C)C2`, the inhibition is reported as -14.7%.
In the case of `Cc1cc(F)ccc1NC(=O)C(C)n1c2ccccc2c2nc(=O)cc(C)n21` (stereo not drawn), the inhibition is reported as -2.79%.
For `CCOC(=O)c1ccc2c(c1)nc(C)n2CC`, the inhibition was 3.33%.
`Cc1cc2c(cc1C)N(Cc1ccccc1)C1=NCCCN12` gave an inhibition of 17.9%.
For `Cc1ccc(C(=O)N2CCCC(c3ccccc3)=N2)cc1`, the inhibition was 78.5% (active).
For `c1ccc(Nc2nc(-c3ccncc3)cs2)nc1`, the inhibition was 56.5%.
With `O=C(Cc1ccc(Cl)c(Cl)c1)Nc1ccc(SC(F)F)cc1` the inhibition was 88% (active).
In the case of `Nc1nc(SCCOc2ccccc2)n[nH]1`, the inhibition is reported as -32%.
In the case of `Cc1cc(N2CCN(c3ccc(F)cc3)CC2)n2ncnc2n1`, the inhibition is reported as 1.35%.
For `CCOCc1nnc(NC(=O)CSc2ccc(C)cc2)s1`, the inhibition was 12.8%.
For `COc1ccc(C(=O)NCC(=O)N/N=C/c2ccc([N+](=O)[O-])o2)cc1OC`, the inhibition was -82.2%.
Compound `O=C(NCCCc1ccccc1)C1CCC(CNc2c(N3CCCCC3)c(=O)c2=O)CC1` (stereo not drawn) has an inhibition of 0.92%.
For `O=C(N/N=C/c1cccc([N+](=O)[O-])c1)c1ccncc1`, the inhibition was 5.76%.
In the case of `CCOc1ccc(S(=O)(=O)N2CCCCCC2)c2ccccc12`, the inhibition is reported as 71.1% (active).
`COCCN(C(=S)Nc1cccc(Cl)c1C)C(C)c1ccco1` (stereo not drawn) showed an inhibition of 42.5%.
`O=C(CCCN1C(=O)/C(=C/c2ccco2)SC1=S)Nc1ccccc1` showed an inhibition of 32.2%.
`Cc1cc(-n2cnc(-c3cn(C)nc3C)n2)no1` showed an inhibition of -11.3%.
`CN1CCN(C2=NCCO2)CC1` showed an inhibition of 2.43%.
For `O=C(NCCCN1CCOCC1)c1ccc([N+](=O)[O-])cc1[N+](=O)[O-]`, the inhibition was -3.24%.
With `CC(C)(C)c1nc2ccccc2c(=O)n1N1C(=O)c2ccccc2C1=O` the inhibition was 71.3% (active).
Compound `COc1cccc(C(=O)n2ccc(-c3cccs3)n2)c1` has an inhibition of 17.3%.
Compound `CN(CC(=O)Nc1ccc(S(=O)(=O)N2CCCC2)cc1)Cc1ccc(Cl)c(Cl)c1` has an inhibition of 25.8%.
For `O=C(Nc1ccc2c(c1)OCCO2)c1ccoc1`, the inhibition was 0.05%.
`Cc1cc(C)nc(Nc2cc([N+](=O)[O-])ccc2C)n1` gave an inhibition of 0.9%.
In the case of `CC(NC(=O)C(C)(C)C)C(c1cccs1)N1CCN(Cc2ccccc2)CC1` (stereo not drawn), the inhibition is reported as -20.7%.
`NC(=O)c1c(NC(=O)CSc2nnc(-c3ccco3)n2N)sc2c1CCCC2` showed an inhibition of 22.2%.
For `CCCCC(CC)CNC(=O)C(=O)C1C(=O)Nc2ccccc21` (stereo not drawn), the inhibition was 86.7% (active).
`Cc1ccc2c(c1)nnc1nnc(SCC(=O)O)n12` showed an inhibition of 3.13%.
Compound `Cc1ccccc1NC(=S)Nc1cccc([N+](=O)[O-])c1` has an inhibition of 4.63%.
With `COC(C[C@@H](O)[C@H](C)[C@H](O)COCc1ccccc1)OC` the inhibition was 0.72%.
For `O=C(Nc1ccc(Cl)cc1)Nc1nnc(/C=C/c2ccccc2)s1`, the inhibition was 46.8%.
Work on `CNC(=S)NNC(=O)c1ccc(N(C)C)cc1` yielded an inhibition of -5.96%.
`COc1ccc(Cl)cc1NC(=O)CCN1CCOCC1` showed an inhibition of 5.05%.
`Cc1ccc(NS(=O)(=O)c2ccc(N/N=C/c3ccccc3OCC(=O)O)c([N+](=O)[O-])c2)c(C)c1` showed an inhibition of -8.85%.
`COc1ccc(-c2csc(Nc3ccc(O)cc3)n2)cc1` gave an inhibition of 18.9%.
Compound `O=C(Cc1cccc2ccccc12)NNC(=O)Nc1ccc(Cl)cc1` has an inhibition of 13.2%.
Compound `COc1cccc(CN(C)CC(=O)Nc2sc3c(c2C#N)CCC3)c1` has an inhibition of 3.74%.
For `CCOc1ccc2nc(Cl)c(C3CC(c4ccccc4)=NN3C(=O)c3cccs3)cc2c1` (stereo not drawn), the inhibition was 90.5% (active).
In the case of `Cc1ccc(C(c2nnnn2CS(=O)(=O)c2ccc(C)cc2)N2CCC(C(N)=O)CC2)cc1` (stereo not drawn), the inhibition is reported as 33.9%.
`Cc1cc(NC(=O)CCC(=O)N(c2cccc(F)c2)C(C(=O)NC2CCCC2)c2ccncc2)no1` (stereo not drawn) gave an inhibition of -6.58%.
In the case of `O=C(O)[C@@H]1CCCN1c1ncnc2sc3c(c12)CCC3`, the inhibition is reported as -1.98%.
With `CC(=O)Nc1ccc(S(=O)(=O)N2CCN(CCCOc3cc(C)ccc3C)CC2)cc1` the inhibition was 71.1% (active).
With `COc1ccccc1NC(=O)c1cc(Cl)nc2ccccc12` the inhibition was 11.8%.
In the case of `O=[N+]([O-])/C=C1\CCCCCN1`, the inhibition is reported as -14.7%.
Compound `Cc1ccc(S(=O)(=O)N(C)C)cc1NC(=O)c1n[nH]c(=O)c2ccccc12` has an inhibition of 2.56%.
With `O=C(Nc1ccc(CSc2ccccc2)cc1)c1ccc(CN2CCOCC2)cc1` the inhibition was 79.5% (active).
Work on `O=[N+]([O-])c1ccc(N=Cc2c(O)ccc3ccccc23)cc1` yielded an inhibition of 28.1%.
